Measured values as given in the supplement of paper PMC10849652.
The full data set covers some 7,900 targets. This sample favours those with a hit. About 0.6% of all pairs of compound and target were hits. Unmarked numbers belong to inactive results.

compound: CC(=O)c1cnc2ccc(-c3cc(Cl)c(O)c(Cl)c3)nc2c1N[C@H]1CC[C@H](CN(C)C)CC1; assay: log2 fold change, soluble protein after heating vs DMSO (PISA); higher = thermal stabilisation; K562 cells, 10 uM, 30 min; active = over 0.2 and 3.5 SD of the protein, either way, in both replicates (recomputed)
How it was run: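 K562 cells at 2×10^6 cells/mL were treated for 30 min with 10 μM compound, and aliquots were heated for 3 min over 48°C-58°C before pooling. Extraction used PBS with 0.5% NP-40 at 4°C, and soluble protein was the supernatant after 21,000xg for 90 min, measured by TMTpro 16plex LC-MS/MS with channel sums equalised. Thermal stability values, relative to control samples and from duplicates, are log2 fold changes.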

Sequence of UniProt Q8TCT7 (Q8TCT7 whole entry, looked up): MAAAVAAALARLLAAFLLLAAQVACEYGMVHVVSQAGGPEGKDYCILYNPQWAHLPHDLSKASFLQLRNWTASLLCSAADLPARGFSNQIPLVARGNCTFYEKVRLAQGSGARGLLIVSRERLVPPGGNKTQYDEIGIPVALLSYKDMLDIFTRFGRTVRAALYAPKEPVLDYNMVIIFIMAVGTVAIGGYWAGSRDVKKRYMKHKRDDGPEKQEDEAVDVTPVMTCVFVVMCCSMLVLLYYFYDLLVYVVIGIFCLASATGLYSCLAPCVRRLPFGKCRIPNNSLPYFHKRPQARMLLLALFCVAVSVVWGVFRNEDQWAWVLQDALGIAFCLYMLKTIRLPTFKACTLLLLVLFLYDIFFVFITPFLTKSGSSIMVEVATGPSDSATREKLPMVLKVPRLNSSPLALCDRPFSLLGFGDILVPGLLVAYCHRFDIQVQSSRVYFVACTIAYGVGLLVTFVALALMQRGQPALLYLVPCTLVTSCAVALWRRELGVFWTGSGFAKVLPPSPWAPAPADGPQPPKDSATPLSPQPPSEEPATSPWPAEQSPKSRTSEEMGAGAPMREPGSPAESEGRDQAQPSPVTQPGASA
Sequence of UniProt Q8WUH2 (Q8WUH2 whole entry, looked up): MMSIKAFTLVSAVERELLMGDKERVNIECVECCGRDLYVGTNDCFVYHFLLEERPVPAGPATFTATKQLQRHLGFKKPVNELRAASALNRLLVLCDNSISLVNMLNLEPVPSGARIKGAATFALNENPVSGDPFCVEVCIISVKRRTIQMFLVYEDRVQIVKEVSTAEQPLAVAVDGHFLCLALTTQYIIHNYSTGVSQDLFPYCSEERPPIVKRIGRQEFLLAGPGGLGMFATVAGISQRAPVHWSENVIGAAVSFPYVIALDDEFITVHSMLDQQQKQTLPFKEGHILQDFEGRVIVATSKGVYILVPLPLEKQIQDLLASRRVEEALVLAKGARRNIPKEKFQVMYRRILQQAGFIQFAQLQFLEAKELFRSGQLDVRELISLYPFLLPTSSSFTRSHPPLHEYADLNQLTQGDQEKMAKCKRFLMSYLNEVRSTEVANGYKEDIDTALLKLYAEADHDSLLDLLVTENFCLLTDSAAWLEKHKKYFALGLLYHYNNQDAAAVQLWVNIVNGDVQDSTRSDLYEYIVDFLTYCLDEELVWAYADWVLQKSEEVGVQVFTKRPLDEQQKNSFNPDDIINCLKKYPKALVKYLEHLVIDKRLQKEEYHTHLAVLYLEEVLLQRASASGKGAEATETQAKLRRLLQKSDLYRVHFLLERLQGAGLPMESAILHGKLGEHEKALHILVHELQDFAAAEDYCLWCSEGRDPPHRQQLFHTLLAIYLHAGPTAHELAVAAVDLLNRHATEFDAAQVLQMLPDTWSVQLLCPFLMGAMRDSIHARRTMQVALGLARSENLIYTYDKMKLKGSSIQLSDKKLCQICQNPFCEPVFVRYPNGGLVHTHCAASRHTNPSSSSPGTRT
Sequence of UniProt Q9UQ35 (Q9UQ35 whole entry, looked up): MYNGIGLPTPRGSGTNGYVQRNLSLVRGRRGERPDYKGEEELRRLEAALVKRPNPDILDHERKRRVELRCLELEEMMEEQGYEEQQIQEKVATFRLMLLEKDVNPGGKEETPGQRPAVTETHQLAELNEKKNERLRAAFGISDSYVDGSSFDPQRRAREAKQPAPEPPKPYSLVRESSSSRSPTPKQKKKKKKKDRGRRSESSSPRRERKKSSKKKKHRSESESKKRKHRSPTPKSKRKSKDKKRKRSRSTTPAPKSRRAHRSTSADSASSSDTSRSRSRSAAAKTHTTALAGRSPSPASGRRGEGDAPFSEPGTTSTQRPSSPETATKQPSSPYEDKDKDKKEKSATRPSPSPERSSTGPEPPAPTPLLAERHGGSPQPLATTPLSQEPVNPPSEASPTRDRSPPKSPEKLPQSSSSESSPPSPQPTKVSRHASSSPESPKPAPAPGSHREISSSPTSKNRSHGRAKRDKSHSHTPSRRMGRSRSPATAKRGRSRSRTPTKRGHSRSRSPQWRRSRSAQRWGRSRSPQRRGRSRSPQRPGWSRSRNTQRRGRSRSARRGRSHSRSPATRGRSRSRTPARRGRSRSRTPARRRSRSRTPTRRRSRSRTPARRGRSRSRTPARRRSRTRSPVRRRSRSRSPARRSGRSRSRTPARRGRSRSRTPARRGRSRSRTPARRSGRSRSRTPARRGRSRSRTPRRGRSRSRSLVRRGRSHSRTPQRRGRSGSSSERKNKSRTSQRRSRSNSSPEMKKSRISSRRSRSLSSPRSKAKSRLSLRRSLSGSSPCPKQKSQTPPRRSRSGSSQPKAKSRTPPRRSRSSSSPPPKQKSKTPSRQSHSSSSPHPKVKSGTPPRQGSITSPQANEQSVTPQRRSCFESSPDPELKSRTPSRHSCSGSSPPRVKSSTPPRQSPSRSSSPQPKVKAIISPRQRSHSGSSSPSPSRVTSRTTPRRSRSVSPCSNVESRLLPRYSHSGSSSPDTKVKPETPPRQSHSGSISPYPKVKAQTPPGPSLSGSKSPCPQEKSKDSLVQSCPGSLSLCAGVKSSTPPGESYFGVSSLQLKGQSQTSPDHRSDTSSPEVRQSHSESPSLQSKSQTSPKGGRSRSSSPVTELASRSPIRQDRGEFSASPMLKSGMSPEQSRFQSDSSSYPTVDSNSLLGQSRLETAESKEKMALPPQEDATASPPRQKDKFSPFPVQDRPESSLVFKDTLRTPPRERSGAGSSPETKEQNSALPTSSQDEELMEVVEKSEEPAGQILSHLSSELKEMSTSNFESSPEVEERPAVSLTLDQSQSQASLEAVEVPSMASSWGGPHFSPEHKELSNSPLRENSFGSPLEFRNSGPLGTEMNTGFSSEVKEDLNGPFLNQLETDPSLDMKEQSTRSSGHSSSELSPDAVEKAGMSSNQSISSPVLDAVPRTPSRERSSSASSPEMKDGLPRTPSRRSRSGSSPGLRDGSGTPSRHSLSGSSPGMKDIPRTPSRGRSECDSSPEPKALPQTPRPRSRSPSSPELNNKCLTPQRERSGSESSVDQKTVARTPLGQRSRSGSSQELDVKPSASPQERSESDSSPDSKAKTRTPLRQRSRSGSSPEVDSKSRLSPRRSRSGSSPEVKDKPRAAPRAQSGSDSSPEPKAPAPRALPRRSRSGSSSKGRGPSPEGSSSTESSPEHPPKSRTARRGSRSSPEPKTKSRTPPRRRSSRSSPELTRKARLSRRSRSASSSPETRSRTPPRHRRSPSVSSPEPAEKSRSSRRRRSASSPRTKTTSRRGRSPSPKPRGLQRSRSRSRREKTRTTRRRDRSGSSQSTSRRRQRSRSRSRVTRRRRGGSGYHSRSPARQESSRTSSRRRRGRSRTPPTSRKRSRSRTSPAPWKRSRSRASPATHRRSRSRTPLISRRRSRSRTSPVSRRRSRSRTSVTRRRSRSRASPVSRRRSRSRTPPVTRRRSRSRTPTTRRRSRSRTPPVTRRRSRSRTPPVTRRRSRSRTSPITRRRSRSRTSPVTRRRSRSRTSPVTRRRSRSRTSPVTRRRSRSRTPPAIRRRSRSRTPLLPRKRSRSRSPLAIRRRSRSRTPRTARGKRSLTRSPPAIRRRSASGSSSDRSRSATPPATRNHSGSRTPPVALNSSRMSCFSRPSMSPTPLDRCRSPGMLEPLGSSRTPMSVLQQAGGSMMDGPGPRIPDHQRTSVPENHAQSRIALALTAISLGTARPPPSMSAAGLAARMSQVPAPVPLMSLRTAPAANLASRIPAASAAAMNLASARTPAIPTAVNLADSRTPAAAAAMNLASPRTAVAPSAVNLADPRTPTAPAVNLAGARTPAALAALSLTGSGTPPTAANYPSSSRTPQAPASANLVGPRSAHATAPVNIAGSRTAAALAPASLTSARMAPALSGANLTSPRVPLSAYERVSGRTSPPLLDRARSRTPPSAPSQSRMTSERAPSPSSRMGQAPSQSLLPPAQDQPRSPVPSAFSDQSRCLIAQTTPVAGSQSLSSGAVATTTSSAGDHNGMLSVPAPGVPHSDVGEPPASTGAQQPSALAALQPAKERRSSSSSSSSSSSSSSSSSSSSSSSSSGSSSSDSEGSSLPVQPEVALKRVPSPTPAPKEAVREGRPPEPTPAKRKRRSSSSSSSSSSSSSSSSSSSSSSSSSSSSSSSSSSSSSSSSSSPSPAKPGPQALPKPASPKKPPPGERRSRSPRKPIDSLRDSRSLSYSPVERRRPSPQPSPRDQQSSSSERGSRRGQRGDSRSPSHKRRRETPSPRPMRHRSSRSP
Sequence of UniProt Q9NUY8 (Q9NUY8 whole entry, looked up): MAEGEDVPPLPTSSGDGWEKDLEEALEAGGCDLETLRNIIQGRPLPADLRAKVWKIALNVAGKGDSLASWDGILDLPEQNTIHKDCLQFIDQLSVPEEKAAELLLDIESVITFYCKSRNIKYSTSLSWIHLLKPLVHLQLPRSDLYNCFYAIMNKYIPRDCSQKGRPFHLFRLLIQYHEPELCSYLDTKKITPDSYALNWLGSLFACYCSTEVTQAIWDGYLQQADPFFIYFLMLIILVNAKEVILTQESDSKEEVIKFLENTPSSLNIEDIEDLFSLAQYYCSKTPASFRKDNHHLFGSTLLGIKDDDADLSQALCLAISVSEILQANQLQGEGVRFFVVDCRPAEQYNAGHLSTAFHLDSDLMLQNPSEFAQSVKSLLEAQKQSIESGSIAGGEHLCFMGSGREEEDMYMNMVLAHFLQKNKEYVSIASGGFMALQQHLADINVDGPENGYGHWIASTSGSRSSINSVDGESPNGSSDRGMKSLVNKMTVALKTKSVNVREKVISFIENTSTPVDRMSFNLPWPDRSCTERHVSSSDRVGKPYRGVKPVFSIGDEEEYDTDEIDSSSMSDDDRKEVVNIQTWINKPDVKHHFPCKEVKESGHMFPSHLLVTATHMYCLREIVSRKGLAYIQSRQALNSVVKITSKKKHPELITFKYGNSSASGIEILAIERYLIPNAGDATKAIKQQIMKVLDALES
Sequence of UniProt Q01130 (Q01130 whole entry, looked up): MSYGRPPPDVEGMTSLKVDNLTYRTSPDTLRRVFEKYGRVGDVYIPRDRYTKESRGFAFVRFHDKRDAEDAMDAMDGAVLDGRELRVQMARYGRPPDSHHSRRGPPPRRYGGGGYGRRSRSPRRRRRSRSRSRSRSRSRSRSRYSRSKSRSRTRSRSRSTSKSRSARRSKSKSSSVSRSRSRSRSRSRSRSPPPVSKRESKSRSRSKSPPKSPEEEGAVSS

Row | Target | log2 fold change
1 | TBC1D23 (UniProt Q9NUY8) | -0.067
2 | TFB2M (UniProt Q9H5Q4) | -0.013
3 | TGFBRAP1 (UniProt Q8WUH2) | -0.119
4 | SNX9 (UniProt Q9Y5X1) | -0.043
5 | THRAP3 (UniProt Q9Y2W1) | -0.581 (active)
6 | SRRM2 (UniProt Q9UQ35) | -0.326
7 | SSX2 (UniProt Q16385) | -0.006
8 | SMAP (UniProt O00193) | -0.021
9 | SMARCA5 (UniProt O60264) | 0.103
10 | SPAG9 (UniProt O60271) | 0.022
11 | SURF1 (UniProt Q15526) | 0.051
12 | TANGO6 (UniProt Q9C0B7) | 0.052
13 | SYNE1 (UniProt Q8NF91) | -0.398
14 | STAM2 (UniProt O75886) | -0.018
15 | SRSF2 (UniProt Q01130) | -0.073
16 | SMAD9 (UniProt O15198) | -0.092
17 | SPPL2B (UniProt Q8TCT7) | -0.039
18 | SUOX (UniProt P51687) | 0.003
19 | SPART (UniProt Q8N0X7) | -0.084

Row | Target | log2 fold change
20 | TLK1 (UniProt Q9UKI8) | -0.089
21 | STXBP5 (UniProt Q5T5C0) | -0.073
22 | TCOF1 isoform 4 (UniProt Q13428) | -0.13
23 | TERF2IP (UniProt Q9NYB0) | -0.151
24 | TARS2 (UniProt Q9BW92) | 0.009
25 | TM9SF2 (UniProt Q99805) | -0.04
26 | TIPRL (UniProt O75663) | -0.067
27 | SREK1 isoform 2 (UniProt Q8WXA9) | -0.497 (active)
28 | SNX3 (UniProt O60493) | -0.028
29 | STXBP2 isoform 3 (UniProt Q15833) | -0.021
30 | SMPD4 isoform 4 (UniProt Q9NXE4) | 0.12
31 | TIMM13 (UniProt Q9Y5L4) | 0.01
32 | SPTBN1 (UniProt Q01082) | -0.033
33 | SUN2 (UniProt Q9UH99) | -0.044
34 | TAOK1 (UniProt Q7L7X3) | -0.827 (active)
35 | SMARCE1 (UniProt Q969G3) | -0.006
36 | SRI (UniProt P30626) | -0.014
37 | SNRPB2 (UniProt P08579) | 0.089
